Data taken from the supplement of paper PMC7411054.
Structures can show the parent of a compound that is named as a salt. Unmarked numbers belong to inactive results.

These molecules were tested on HepG2-TP53BP1-CLTA (assay: phenotypically active (imaging signature differs from DMSO and reproducible) at any of 0.3-9 uM (binary (1 = active, 0 = inactive)); higher = active). Conditions: treatment time: 24 h.
Procedure, shortened: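 Live-cell features were measured per well and normalised to solvent control wells after fifteen gene-edited A549, HepG2 and WPMY1 reporter lines had been treated for 24 h at 0.3, 1, 3 or 9 µM in four wells each. A condition was deviating when ≥3 of 4 wells sat beyond the 95th percentile of control Euclidean distances. It was reproducible when the median replicate Pearson correlation exceeded the 95th percentile of non-replicates. Phenotypic activity demanded both.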

| Structure (SMILES) | phenotypically active |
| --- | --- |
| O=P(O)(O)C(O)(Cc1cccnc1)P(=O)(O)O [risedronate] | 0 |
| O=C(CCc1ccc(O)cc1)c1c(O)cc(O)cc1O[C@@H]1O[C@H](CO)[C@@H](O)[C@H](O)[C@H]1O [Phloridzin] | 0 |
| CC(C)NCCCC1(C(N)=O)c2ccccc2-c2ccccc21 [indecainide] | 0 |
| COc1c2occc2cc2ccc(=O)oc12 [methoxsalen] | 0 |
| CC(=O)N[C@@H](CC(=O)O)C(=O)N[C@@H](CCC(=O)O)C(=O)O [Spaglumic acid] | 0 |
| OCC(CO)N[C@H]1C[C@](O)(CO)[C@@H](O)[C@H](O)[C@H]1O [Voglibose] | 0 |
| CCOc1ccccc1OCCN[C@H](C)Cc1ccc(OC)c(S(N)(=O)=O)c1 [tamsulosin] | 0 |
| O=C1NC(=O)/C(=C\c2cccc(C(F)(F)F)c2)S1 | 0 |
| NS(=O)(=O)c1cc(Cl)c(Cl)c(S(N)(=O)=O)c1 [diclofenamide] | 0 |
| CN1CCN2c3ncccc3Cc3ccccc3C2C1 (stereo unspecified) [Mirtazapine] | 0 |
| O=C1N(c2ccccc2)c2ccccc2C1(Cc1ccncc1)Cc1ccncc1 [linopirdine] | 0 |
| C[C@H]1[C@H](C)CC[C@]2(C(=O)O)CC[C@]3(C)C(=CC[C@@H]4[C@@]5(C)CC[C@H](O)C(C)(C)[C@@H]5CC[C@]43C)[C@H]12 [Ursolic acid] | 0 |
| CCOC(=O)[C@H](CCc1ccccc1)N[C@@H](C)C(=O)N1Cc2ccccc2C[C@H]1C(=O)O [quinapril] | 0 |
| CC1(C)CCC(C)(C)c2cc(C3(c4ccc(C(=O)O)cc4)OCCO3)ccc21 | 0 |
| CCCCCCCCCN1C[C@H](O)[C@@H](O)[C@H](O)[C@H]1CO [N-Nonyldeoxynojirimycin] | 0 |
| CC(=O)O[C@H]1C[C@@H]2CC[C@@H]3[C@H](CC[C@@]4(C)[C@H]3C[C@H]([N+]3(C)CCCCC3)[C@@H]4OC(C)=O)[C@@]2(C)C[C@@H]1N1CCCCC1 [vecuronium] | 0 |
| O=C(O)c1cc(/N=N/c2ccc(O)c(C(=O)O)c2)ccc1O [olsalazine] | 0 |
| CCOC(=O)[C@H](CCc1ccccc1)N[C@H]1CCc2ccccc2N(CC(=O)O)C1=O [benazepril] | 0 |

| Structure (SMILES) | phenotypically active |
| --- | --- |
| O=C(c1ccccc1)c1ccc2n1CCC2C(=O)O (stereo unspecified) [ketorolac] | 0 |
| CN1C(=O)CC[C@H]1c1cccnc1 [(-)-Cotinine] | 0 |
| CN1C(=O)OC(C)(C)C1=O [trimethadione] | 0 |
| CCC(=C(CC)c1ccc(O)cc1)c1ccc(O)cc1 (stereo in doubt) [diethylstilbestrol] | 0 |
| CCOc1cc(CC(=O)N[C@@H](CC(C)C)c2ccccc2N2CCCCC2)ccc1C(=O)O [repaglinide] | 0 |
| O=C(Cn1ccnc1[N+](=O)[O-])NCc1ccccc1 [benznidazole] | 0 |
| CCCc1nn(C)c2c(=O)[nH]c(-c3cc(S(=O)(=O)N4CCN(C)CC4)ccc3OCC)nc12 [Sildenafil citrate] | 0 |
| CCN(CC)CC(=O)Nc1c(C)cccc1C [lidocaine] | 0 |
| COc1ccc([C@@H]2Sc3ccccc3N(CCN(C)C)C(=O)[C@@H]2OC(C)=O)cc1 [diltiazem] | 0 |
| COc1ccc(CCN(C)CCCN2CCc3cc(OC)c(OC)cc3CC2=O)cc1OC [zatebradine] | 0 |
| CC(C)NCC(O)c1ccc(O)c(O)c1 (stereo unspecified) [Isoproterenol hydrochloride] | 0 |
| O=C(O)c1ccc(O)c2ncccc12 | 0 |
| NCCCC[C@H](N[C@@H](CCc1ccccc1)C(=O)O)C(=O)N1CCC[C@H]1C(=O)O [lisinopril] | 0 |
| C#C[C@]1(O)CC[C@H]2[C@@H]3CCc4cc(OC5CCCC5)ccc4[C@H]3CC[C@@]21C [quinestrol] | 0 |
| O=C(NCc1ccccn1)Nc1nnc(-c2ccco2)o1 | 0 |
| O=C1c2ccccc2C(Cc2ccncc2)(Cc2ccncc2)c2ccccc21 | 0 |
| CCOC(=O)C(C)(C)Oc1ccc(Cl)cc1 [Clofibrate] | 0 |
| CC(C)(Sc1ccc(CCN(CCCCC2CCCCC2)C(=O)NC2CCCCC2)cc1)C(=O)O | 0 |
